Measurements published in PubChem BioAssay (NCI).
Compounds without any hit were thinned out: in the full panel of roughly 83,000, 20% have a hit.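 For each line, cells grew in 96-well plates with the test compound present at a single concentration for 48 hours.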 Unmarked numbers belong to inactive results. The source made the active and inactive calls. The calls were made as follows: active = growth percent below 10; inactive = the rest.

Experiments:
Experiment in all cases: NCI-60 one-dose screen, 48 h (100 = growth as untreated, 0 = no growth, -100 = all killed)
Details in all cases: 10 µM unless noted
SR leukemia = test system: SR leukemia
RPMI-8226 leukemia = test system: RPMI-8226 leukemia
OVCAR-8 ovarian = test system: OVCAR-8 ovarian
OVCAR-5 ovarian = test system: OVCAR-5 ovarian
OVCAR-4 ovarian = test system: OVCAR-4 ovarian
SK-OV-3 ovarian = test system: SK-OV-3 ovarian
IGROV1 ovarian = test system: IGROV1 ovarian
OVCAR-3 ovarian = test system: OVCAR-3 ovarian
HS 578T breast = test system: HS 578T breast
NCI/ADR-RES ovarian = test system: NCI/ADR-RES ovarian
T-47D breast = test system: T-47D breast
BT-549 breast = test system: BT-549 breast
MDA-MB-435 melanoma = test system: MDA-MB-435 melanoma
SW-620 colon = test system: SW-620 colon
MCF7 breast = test system: MCF7 breast
HCT-116 colon = test system: HCT-116 colon
HCC-2998 colon = test system: HCC-2998 colon
KM12 colon = test system: KM12 colon

| SMILES | growth (SR leukemia) | growth (RPMI-8226 leukemia) | growth (OVCAR-8 ovarian) | growth (OVCAR-5 ovarian) | growth (OVCAR-4 ovarian) | growth (SK-OV-3 ovarian) | growth (IGROV1 ovarian) | growth (OVCAR-3 ovarian) | growth (HS 578T breast) | growth (NCI/ADR-RES ovarian) | growth (T-47D breast) | growth (BT-549 breast) | growth (MDA-MB-435 melanoma) | growth (SW-620 colon) | growth (MCF7 breast) | growth (HCT-116 colon) | growth (HCC-2998 colon) | growth (KM12 colon) |
| --- | --- | --- | --- | --- | --- | --- | --- | --- | --- | --- | --- | --- | --- | --- | --- | --- | --- | --- |
| C=CCNC(=S)NNc1ccc([N+](=O)[O-])cn1 | 98.3% | 101% | 111% | 95.6% | -92.2% (active) | 104% | 102% | 98.7% | 105% | 95.9% | 113% | 100% | 95.7% | 92% | 88.4% | 97.6% | 96.3% | 99.4% |
| COc1ccc(/C=C(/C(=O)N2CCCCC2)c2cc(OC)c(OC)c(OC)c2)cc1 | 13.6% | 15.7% | 34.4% | 35.1% | 56.8% | 27.6% | 42% | -19.2% (active) | 20.9% | 6.26% (active) | 45.8% | 53.6% | -51.3% (active) | 23.2% | 18.2% | 17.6% | 46.8% | 16% |
| CCOC(=O)C1=NN(c2ccccc2)C2=NC(=O)/C(=C\c3cn(-c4ccccc4)nc3-c3cc4ccccc4o3)C(=O)N12 | 98% | 83% | 100% | 106% | 103% | 97.6% | 89.1% | 103% | 97.9% | 106% | 86.6% | 97.4% | 108% | 91.9% | 75.6% | 89.1% | 101% | 97.5% |
| COc1ccc(Cn2cc3c(c2-c2ccc(OC)cc2)CCc2cnoc2-3)cc1 | 1.81% (active) | 16.7% | 23.8% | 52.2% | 35.9% | 3.54% (active) | -2.82% (active) | -18.2% (active) | -2.76% (active) | -3.57% (active) | 38.7% | 30.3% | -29.7% (active) | 22.6% | 4.23% (active) | 4.82% (active) | -30.2% (active) | 5.5% (active) |
| C[C@@H](c1ccc2c(c1)[nH]c1ccc(Cl)cc12)c1nc2ccccc2[nH]1 | 74.3% | 81.3% | 93% | 112% | 94% | 105% | 80.6% | 86.7% | 105% | 91% | 62.3% | 83.4% | 103% | 95.2% | 27.6% | 93.5% | 100% | 90.7% |
| CCOC(=O)c1cc(C(=O)c2ccc(Br)cc2)n2cc(C)cc(C)c12 | 98.1% | 83.7% | 102% | 115% | 91.6% | 86.2% | 102% | 104% | 89.2% | 99.6% | 80.3% | 79% | 102% | 103% | 90% | 75.3% | 102% | 98.9% |
| O=C(O)c1ccc(Br)nc1 | 95.9% | 98.7% | 98.3% | 86.1% | 98.6% | 92.3% | 107% | 102% | 102% | 102% | 99.1% | 106% | 103% | 97.1% | 93.8% | 98% | 104% | 107% |
| CCOC(=O)c1c(C)oc2ncnc(Nc3ccc(C(=O)NCCc4ccccc4)cc3)c12 | 89.2% | 84.6% | 76.7% | 110% | 45.5% | 85.6% | 102% | 97.3% | 51.2% | 76.9% | 65.1% | 67.3% | 87.5% | 105% | 78.6% | 64.8% | 91.5% | 89% |
| COc1cc2ncnc(Nc3ccc4c(cnn4C(=O)Nc4ccccc4)c3)c2cc1OC | 1.84% (active) | 70.5% | 103% | 105% | 88.5% | 110% | 80.7% | 95.7% | 102% | 100% | 77.7% | 83.4% | 94.7% | 103% | 60.4% | 95.8% | 87.4% | 93.5% |
| CCOC(=O)c1c(C)oc2ncnc(Nc3ccc(NC(=O)Nc4ccc(CC)cc4)cc3)c12 | 81.6% | 95.1% | 112% | 107% | 105% | 88.2% | 110% | 118% | 97.7% | 97.2% | 78.3% | 84.5% | 102% | 113% | 94.9% | 78.8% | 114% | 103% |
| c1ccc2[nH]c(-c3ccc(OCCCCCOc4ccc(-c5nc6ccccc6[nH]5)cc4)cc3)nc2c1 | -22.3% (active) | -79.4% (active) | -45.6% (active) | 16.1% | -60.5% (active) | 207% | 38.3% | 20.4% | 4.31% (active) | -0.189% (active) | -60.3% (active) | -13.5% (active) | 8.59% (active) | -3.03% (active) | -39.3% (active) | -21.8% (active) | 14.8% | 23.5% |
| CCCNC(=O)Oc1ccc(/C(=C(/CC)Cc2ccccc2)c2ccc(OCCN(CC)CC)cc2)cc1 | -28.6% (active) | 41.6% | 80.3% | 95.5% | 85.8% | 88.4% | 85.9% | 79.5% | 59% | 75.3% | 34.1% | 97.4% | 87.8% | 70.9% | 26.3% | 49.1% | 50% | 69.2% |
| CCN(CCO)CCNc1ccc(C)c2sc3cc(OC)ccc3c(=O)c12 | -3.46% (active) | 65.3% | 62.7% | 82.7% | 84.7% | 88.7% | 66.5% | 90.6% | 84.2% | 64.1% | 90.1% | 88.7% | 86.2% | 38.4% | 52.6% | 20.5% | 64.5% | 69.2% |
| O=C(CBr)OCc1ccc([N+](=O)[O-])o1 | 88.1% | 86.3% | 96.9% | 101% | 77.9% | 105% | 10.5% | 104% | 106% | 101% | 95.2% | 118% | 107% | 83.2% | 98.4% | 106% | 95.2% | 105% |
| O=C(/C=C\c1ccccc1Cl)c1ccccc1 | 67.6% | 66% | 104% | 89.8% | 89.8% | 107% | 111% | 99.5% | 111% | 101% | 91.6% | 92% | 90.5% | 82.5% | 46.8% | 53.9% | 94.6% | 66% |
| CC(C)(C)C(=O)OCOP(=O)(OCOC(=O)C(C)(C)C)C1CC(O)N(O)C1=O (stereo unspecified) | 8.3% (active) | 9.24% (active) | 13.7% | 73.8% | 74.4% | 52.5% | 3.72% (active) | 53.6% | -4.97% (active) | 44.6% | 36% | -8.94% (active) | 68.5% | 39.1% | 15.3% | 20.9% | 38.1% | 33.3% |
| CCCCCCCCCCCCCCCC[n+]1cccc(C#N)c1 | -8.5% (active) | 45.1% | 51.6% | 79.7% | 56.6% | 100% | 69.2% | 35.5% | 96.6% | 96.3% | 49.2% | 90.3% | 73.3% | 35.6% | 38.5% | 24% | 65.2% | 44.4% |
